The record followed here is PubChem BioAssay AID624464 (National Center for Advancing Translational Sciences (NCATS), 2012).

About 810 (0.23%) of roughly 360,000 compounds were called active. Rule as the data show it: active = potentiation above about 50%; inconclusive = mostly about 30% to 49%; inactive = weaker than that. Shown is part of a subset that was picked to be rich in actives.

Chain of D(2) dopamine receptor (Homo sapiens) (P14416 whole entry, looked up): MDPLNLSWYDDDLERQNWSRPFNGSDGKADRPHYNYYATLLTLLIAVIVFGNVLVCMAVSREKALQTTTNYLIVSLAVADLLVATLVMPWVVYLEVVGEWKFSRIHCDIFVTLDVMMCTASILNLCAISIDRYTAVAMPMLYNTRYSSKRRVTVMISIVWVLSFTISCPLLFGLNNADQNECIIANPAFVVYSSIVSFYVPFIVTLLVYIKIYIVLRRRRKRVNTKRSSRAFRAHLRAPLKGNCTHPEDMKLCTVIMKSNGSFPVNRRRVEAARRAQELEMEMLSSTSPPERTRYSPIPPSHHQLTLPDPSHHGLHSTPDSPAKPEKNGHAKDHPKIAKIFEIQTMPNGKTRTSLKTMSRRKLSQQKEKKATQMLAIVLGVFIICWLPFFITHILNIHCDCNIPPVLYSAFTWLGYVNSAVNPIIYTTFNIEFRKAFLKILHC

This assay concerns the target D(2) dopamine receptor (Homo sapiens) (UniProt P14416). Kind of assay: Beta-Arrestin HTS for Positive Allosteric Modulators of the Human D2 Dopamine Receptor: Potentiators. Particulars: DiscoveRx D2 beta-arrestin cells, luminescence, 90 min; stronger effect = higher value; 100% = 57 uM dopamine signal. From the text:
There is great interest in identifying small molecule ligands for G-protein coupled receptors (GPCRs) as nearly 50% of all FDA-approved drugs target these important receptor proteins. […] Amongst the dopamine receptors (DARs), the D2 is arguably one of the most validated drug targets in neurology and psychiatry. For instance, all receptor-based antiparkinsonian drugs primarily work via stimulating the D2 DAR, whereas all FDA-approved antipsychotic agents are antagonists of this receptor. The D2 DAR is also therapeutically targeted in other disorders such as restless legs syndrome, tardive dyskinesia, Tourette's syndrome, and hyperprolactinemia.
To this end, a miniaturized qHTS screen was developed to be screened against the Molecular Libraries Small Molecule Repository (MLSMR). This assay seeks to identify potentiators against the D2 DAR.
NIH Molecular Libraries Probe Production Network [MLPCN]
NIH Chemical Genomics Center [NCGC]
PI Name: David Sibley, National Institutes of Neurological Disorders and Stroke
DiscoveRx D2 cells were thawed from frozen stock and seeded at 2,100 cells/ 3 uL/well media (DiscoveRx Plating Reagent 2) with MultiDrop Combi dispenser (Thermo Scientific, Logan, UT) onto white tissue culture treated 1536-well Aurora plates (Brooks Automation, Chelmsford, MA) and allowed to attach overnight at 37 deg C, 5% CO2. Next, 23 nL/well of compound solutions in DMSO were added with a pintool transfer (Kalypsis, San Diego, CA). As the positive control, 1 uL/well dopamine (EC100, 57 uM final concentration) diluted in buffer (HBSS + 10 mM HEPES + SMB + 0.1 %Tween-20) was dispensed to 1 column of each plate. EC20 (Dopamine at 50 nM final concentration) was dispensed to the rest of the plate except columns 1 &2 which were used as negative control (EC=0, buffer only), 1 uL/well as well. The cells were stimulated by compounds and dopamine for 90 minutes at 37 deg C, 5% CO2, after which 1.5 uL/well of DiscoveRx detection reagent was added with BioRAPTR FRD dispenser. The detection reagent was prepared by mixing of Galacton Star Substrate, Emerald II solution and PathHunter buffer (supplied by the assay kit) together at 1:5:19 proportion accordingly just prior to dispensing. The plates were incubated at ambient temperature for 1 hour and then the luminescent signal was read on ViewLux plate reader (PerkinElmer, Waltham, MA).
As for `COc1cc2c(cc1OC)CN(C(C)C(=O)Nc1cccc(S(=O)(=O)N3CCOCC3)c1)CC2` (stereo not drawn), the potentiation was -31.3% (inactive).

As for `COc1cccc(N=c2oc3c(C)ncc(CO)c3cc2C(N)=O)c1`, the potentiation was -0.831% (inactive).

Take `CCOC(=O)CSc1nnc(NC(=O)C2CC(=O)N(c3ccc(F)cc3)C2)s1` (stereo not drawn): the potentiation is -2.95% (inactive).

For the compound `Cc1cccc(CNC(=O)c2sc(=O)n(Cc3ccccc3C)c2C)c1`, the potentiation is -5.51% (inactive).

Take `O=C1Oc2ccccc2C(=O)/C1=C/c1ccccc1O`: the potentiation was 1.41% (inactive).

As for `COc1cccc(N(CC(=O)NCc2ccccc2)C(=O)CCC(=O)Nc2nccs2)c1`, the potentiation is -2.58% (inactive).

For `O=C(NCc1ccccc1)C(c1ccccc1)N(C(=O)c1csnn1)c1ccc(F)cc1` (stereo not drawn), the potentiation is 0.0815% (inactive).

With `COC(=O)C(NC(=O)c1ccc(OC)cc1)(Nc1ncc(S(=O)(=O)c2ccc([N+](=O)[O-])cc2)s1)C(F)(F)F` (stereo not drawn), the potentiation is 65.4% (active).

Regarding `CC(=O)Nc1cc(-c2ccc(N3CCN(C)CC3)cc2)cn2c(-c3cccc(C(=O)N(C)C)c3)cnc12`, the potentiation was -8.12% (inactive).

For the compound `CCNC(=O)C1(C)CCN(C(=O)c2ccccc2)C1` (stereo not drawn), the potentiation was -7.31% (inactive).

Take `CC1(C)NC(=O)N(CC(=O)Nc2cc(C(F)(F)F)cc(C(F)(F)F)c2)C1=O`: the potentiation is 1.66% (inactive).

Consider `N/C(=N\OC(=O)c1ccc2c(c1)OCO2)c1ccc(Br)cc1`, for which the potentiation was 24.5% (inactive).

Take `COc1ccc(S(=O)(=O)NC2(C(F)(F)F)N=C3SCCN3C2=O)cc1` (stereo not drawn): the potentiation is -9.42% (inactive).

Take `N#C/C(=C\C1=C(N2CCOCC2)C(=C\c2ccccc2)/CC1)C(=O)Nc1ccccc1F`: the potentiation was -1.9% (inactive).

In the case of `O=C(Cc1c[nH]c2ccccc12)N/N=C/c1cccc(F)c1`, the potentiation was -9.63% (inactive).

For the compound `O=C1CSC(c2cccc(F)c2)N1c1ccc(O)cc1` (stereo not drawn), the potentiation was -4.16% (inactive).

Consider `CCCCC(=O)Nc1nnc(S(=O)(=O)N(C)Cc2ccco2)s1`, for which the potentiation was -7.89% (inactive).

In the case of `CC(C)(C)C1CCc2c(sc3nc(SCC(N)=O)nc(N)c23)C1` (stereo not drawn), the potentiation is 58.8% (active).

Turning to `COCCn1c(=O)[nH]c(=O)c2cc(C(=O)c3cc(OC)ccc3O)cnc21`, the potentiation was -0.0764% (inactive).

Regarding `COc1ccc(C(C)(O)c2nc(-c3ccc(C)c(C)c3)cs2)cc1` (stereo not drawn), the potentiation was -10.5% (inactive).

Turning to `N#Cc1ccc(COC(=O)Cn2nnc(-c3ccccc3)n2)cc1`, the potentiation was -0.341% (inactive).

As to `CCOC(=O)C1(Cc2cccc(OC)c2)CCN(Cc2csc(C(C)=O)c2)CC1`, the potentiation is -21.6% (inactive).

On to `Cc1ccc2c(c1)C(O)(CC(=O)c1cccnc1)C(=O)N2` (stereo not drawn), for which the potentiation is -30% (inactive).

On to `COc1cc(C(=O)N2CCN(S(=O)(=O)c3ccc(C(C)C)cc3)CC2)ccc1OCC(=O)N1CCOCC1`, for which the potentiation was 0.615% (inactive).

`CCOC(=O)CN(C(=O)COc1nc(C)cc(C)c1C#N)c1ccc(Cl)cc1`: the potentiation was -3.59% (inactive).

In the case of `COc1ccccc1CNC(=O)c1cc(-c2cc(Cl)ccc2C)n[nH]1`, the potentiation was -2.11% (inactive).

As to `CC1CCN(C(=S)c2cccc([N+](=O)[O-])c2)CC1`, the potentiation was -3.98% (inactive).

Regarding `Cc1cccnc1NC(=O)CSc1nnc(COc2ccc(C(C)C)cc2)n1C`, the potentiation was -13.7% (inactive).

On to `CC1=NN(c2ccc(Cl)c(C(=O)O)c2)C(=O)/C1=C/c1ccc(-c2ccccc2[N+](=O)[O-])o1`, for which the potentiation is -7.86% (inactive).

On to `Cc1ccc(NC(=O)CN(C)S(=O)(=O)c2cnc[nH]2)cc1C`, for which the potentiation was -13% (inactive).

Consider `C[C@H]1CN([C@@H](C)CO)C(=O)c2cc(-c3cccc(F)c3)cnc2O[C@@H]1CN(C)S(C)(=O)=O`, for which the potentiation is 7.41% (inactive).

With `CN(Cc1ccccc1)C(=O)COC(=O)/C=C/c1ccc2c(c1)OCO2`, the potentiation is -10.6% (inactive).

For the compound `COC(=O)c1cc(Oc2ccc(S(=O)(=O)N3CCOCC3)cc2[N+](=O)[O-])cc(C(=O)OC)c1`, the potentiation is -0.101% (inactive).

For `CSc1ncnc2c1ncn2CC(=O)C1CCC2C3CCC4=CC(=O)CCC4(C)C3CCC12C` (stereo not drawn), the potentiation was -2.03% (inactive).

Regarding `COc1cccc2c1C(=O)c1c(O)c3c(c(O)c1C2=O)CC(O)(C(C)=NNC(=O)c1ccc(Cl)c(Cl)c1)CC3OC1CC(N)C(O)C(C)O1` (stereo not drawn), the potentiation was -9.55% (inactive).

With `COc1ccc(CCNC(=O)CCn2c(=O)c3ccccc3n(CC(=O)NCC3CCCO3)c2=O)cc1OC` (stereo not drawn), the potentiation is -2.84% (inactive).

Turning to `COC(=O)c1cc(S(=O)(=O)N2CCC(C(N)=O)CC2)oc1C`, the potentiation is -5.83% (inactive).

As for `CN(CC(=O)Nc1ccccc1Cl)C(=O)c1ccccc1SCC(=O)N1CCCC1`, the potentiation was -9.34% (inactive).

Turning to `Cc1ccc(OCc2nnc(SC3CCc4ccccc4C3=O)n2C)cc1` (stereo not drawn), the potentiation is 51.4% (active).

Regarding `CCOC(=O)C1C(c2ccc(O)cc2)NC(=O)NC1(O)C(F)(F)F` (stereo not drawn), the potentiation was -0.717% (inactive).

With `O=c1[nH]c(=S)[nH]c(O)c1/C=C1\C=Nc2ccccc21`, the potentiation was -32.7% (inactive).

Turning to `CC(NC(=O)CC1SC(N)=NC1=O)c1ccccc1` (stereo not drawn), the potentiation was -0.5% (inactive).

On to `CC1(C)C(=O)CCC2(C)C1=CCC1C2C(=O)CC2(C)C1CCC2(O)C(=O)CO` (stereo not drawn), for which the potentiation was -30.8% (inactive).

As to `CCCN(CC1CC1)C(=O)COC(=O)c1ccc(C)cc1O`, the potentiation is -24.9% (inactive).

On to `COc1cccc(CNC(=O)Cn2c(=O)oc3cc(S(=O)(=O)N4CCCCC4)ccc32)c1`, for which the potentiation is -3.62% (inactive).

In the case of `CC(C)(C)N(Cc1ccccc1)C(=O)COC(=O)CCc1c[nH]c2ccccc12`, the potentiation was 10.1% (inactive).

Consider `O=C(NCCCn1ccnc1)C(=O)NCC1OCCN1S(=O)(=O)c1cc(F)ccc1F` (stereo not drawn), for which the potentiation was -2.44% (inactive).

Consider `CCOC(=O)CSc1nc2ccc(C)cc2n2cnnc12`, for which the potentiation is 0.488% (inactive).

Regarding `Cc1cc(C)n(CC(=O)Nc2ccc([N+](=O)[O-])cc2)n1`, the potentiation was 70.7% (active).

As for `Cc1ccc(S(=O)(=O)NCCc2nnc3ccc(SCc4cccnc4)nn23)cc1`, the potentiation was -34.2% (inactive).

In the case of `C=CCSc1ccc(S(=O)(=O)N2CCN(C)CC2)cn1`, the potentiation is -3.17% (inactive).

For the compound `Cc1csc(NC(=O)C2CCCN2C(=O)OCC(C)C)n1` (stereo not drawn), the potentiation is -5.09% (inactive).

With `CC(C)c1ccc(Nc2ncccc2C#N)cc1`, the potentiation is -6.55% (inactive).

On to `CC1C=CCC2C(=O)N(c3cccc(C(=O)N4CCCCCC4)c3)C(=O)C12` (stereo not drawn), for which the potentiation was -12.1% (inactive).

For `COc1ccc(CCn2ccc(O)c(Cc3ccc(Cl)cc3Cl)c2=O)cc1OC`, the potentiation is -38.7% (inactive).

For `N#C/C(=C\c1ccccc1C(F)(F)F)C(=O)Nc1ccccc1F`, the potentiation is 57.7% (active).

Regarding `COCCCNC(=O)Cn1c(=O)n(Cc2ccccc2Cl)c(=O)c2cc(OC)c(OC)cc21`, the potentiation was -14.1% (inactive).

`COc1ccc(-c2nnc(SC(=O)N3c4ccccc4Sc4ccccc43)o2)cc1`: the potentiation is 72.5% (active).

For `COc1cc([N+](=O)[O-])cc([N+](=O)[O-])c1NC(=O)N1CCOCC1`, the potentiation was -13.5% (inactive).

Turning to `CCN(CC)P(=O)(Nc1ccc(SC(F)F)cc1)c1ccc(N(C)C)cc1NC(=O)c1ccco1` (stereo not drawn), the potentiation was -7.82% (inactive).

Regarding `C=C(C)CSc1nc(N)c2c3c(sc2n1)CCC3`, the potentiation was -7.64% (inactive).

`CCOc1ccc(CCNC(=O)COC(=O)c2ccc(C)c(S(=O)(=O)N3CCOCC3)c2)cc1OCC`: the potentiation was 1.76% (inactive).

As to `NC(Cc1ccc(F)cc1)c1csc(Nc2nncc3ccccc23)n1` (stereo not drawn), the potentiation is 0.276% (inactive).

`CCOc1ccc(CCNC(=O)CCc2nnc3ccc(N4CCCC4)nn23)cc1OCC`: the potentiation was 2.77% (inactive).

As to `CCOC(=O)c1cc2c(=O)[nH]c(C(Cl)(Cl)Cl)nc2o1`, the potentiation was 7.93% (inactive).

For the compound `CCCN(CCc1ccccc1)C1CCc2c(O)cccc2C1` (stereo not drawn), the potentiation is 99% (active).

With `COc1ccccc1Cc1c(-c2ccc(Cl)cc2)nc2ccc(Cl)cn12`, the potentiation was -4.81% (inactive).

On to `O=C(Nc1ccccc1F)c1ccccc1-c1ccc(C(F)(F)F)cc1`, for which the potentiation was -15.1% (inactive).

With `COC(=O)[C@]1(C)N[C@H](c2ccc(-c3ccc(Cl)c(Cl)c3)cc2)[C@@H]2C(=O)N(C)C(=O)[C@@H]21`, the potentiation is -3.41% (inactive).

With `O=C(Oc1ccc(Br)cc1C(=S)N1CCOCC1)c1cccc([N+](=O)[O-])c1`, the potentiation is -0.594% (inactive).

As for `O=C(Nc1ccccc1F)c1ccc(Cn2cc(Br)cn2)cc1`, the potentiation was -6.63% (inactive).

With `COc1ccc(O)c(C(=O)c2cnc3onc(C(C)C)c3c2)c1`, the potentiation was 54.9% (active).

On to `CC(=O)N1CCN(c2ccc(NCc3ccc(C(C)C)cc3)cc2)CC1`, for which the potentiation was 62.8% (active).

Take `N#Cc1cccc(CSc2nnc(CCCO)n2-c2ccccc2)c1`: the potentiation was -7.69% (inactive).

With `Cc1nn(C)c(C)c1S(=O)(=O)N1CCc2ccccc21`, the potentiation is 3.69% (inactive).

For the compound `O=C(NC(C(=O)NCCN1CCOCC1)C12CC3CC(CC(C3)C1)C2)C1CCCCC1` (stereo not drawn), the potentiation is -3.19% (inactive).

Regarding `CSc1ncnc2c1ncn2CCCNCc1cccs1`, the potentiation is 0.128% (inactive).

`Cc1ccc(S(=O)(=O)N2CCC3(CC2)OCCO3)c(C)c1`: the potentiation was -6.31% (inactive).
